Test results published in ChEMBL document CHEMBL3988442, “University of Dundee, Small-Polar-MMV Screening Library” (2021).
The whole screen tested about 48,000 compounds, of which about 13,000 (27%) showed an effect of 50% or more. This is one part of the list.

What follows are molecules tested on Wolbachia pipientis (assay: Anti-Wolbachia Cell-Based Screen). Conditions: 5 µM.
Format: functional
Set-up: scale not given: in the data most compounds retested in dose-response had high values

| SMILES | Percent Effect |
| --- | --- |
| CSCCCN1CCC[C@]2(C(=O)O)CN(c3cnccn3)CC[C@@H]12 | -18.46% |
| CC1CCN(C(=O)C2(Cc3cc(C4CCOC4)no3)CCNCC2)CC1.Cl (configuration not stated) | 189.1% |
| Cn1nc(Br)nc1Sc1ccccc1NC(=O)C1CC1 | 107.9% |
| CC1=N[C@@]2(CC[C@@H]3CN(CC(C)C)C[C@@H]32)C(=O)N1CC(C)C.O=C(O)C(F)(F)F | 10.27% |
| O=C(NC1CCN(C(=O)C2CCCCC2)C1)c1ccncc1Cl (configuration not stated) | 79.99% |
| COCCc1noc(Cn2ccc3ccccc3c2=O)n1 | -26.03% |
| COc1ccc(CNC(=O)NCC(O)(c2cccs2)C2CC2)cc1 (configuration not stated) | 11.16% |
| CCCn1[nH]cc/c1=N\C(=O)CN1CCc2c(nc(C3CC3)n2C)C1 | 122.4% |
| CCOc1ncccc1NC(=O)NC1CCN(c2ncccn2)CC1 | 128.6% |
| Cc1ccc(N2N=C(C(=O)N(C)Cc3ccco3)NCC2=O)cc1 | 2.373% |
| Cc1cnn(CCC(=O)N2CCC3(CCC(=O)N(CC4CC4)C3)CC2)c1 | 86.63% |
| COc1cc(CO)c(OC)c2c1OCO2 | 0.3319% |
| CC(C)n1ccnc1C1CCN(C(=O)c2ccccn2)CC1 | -22.55% |
| Cc1oc(C(=O)Nc2ccccc2F)cc1S(N)(=O)=O | 99.25% |
| Cc1ccc(C(=O)N2CCN(C(=O)C(C)n3ccnc3)CC2)cc1F (configuration not stated) | -10.24% |
| CCS(=O)(=O)CC(=O)Nc1cc(-c2cccc(F)c2F)n[nH]1 | 100.6% |
| CN1CCN(Cc2cnc3n2CCN(C(=O)c2ccncc2)C3)CC1 | 9.234% |
| CCc1nc(-c2cncnc2C2CCNC2)no1 (configuration not stated) | 125.4% |
| Cc1ncsc1CN1C[C@@H]2COC[C@]2(CNC(=O)c2ccco2)C1.O=C(O)C(F)(F)F | -13.65% |
| O=C(c1cn(CCN2CCCCC2)nn1)N1CCSCC1 | 10.37% |
| CCOC(=O)N1CC(=O)N(CCc2ccccc2)CC(O)C1 (configuration not stated) | 123.2% |
| O=C(NC1CCCCC1)N1C[C@H]2CN(c3cnccn3)C[C@@]2(C(=O)O)C1 | -17.1% |
| CC(C)[C@H](Nc1cc(-c2ccncc2)nc2ccnn12)C(N)=O | -7.86% |
| N#CCCN(Cc1ccco1)C(=O)CCCc1ccccc1 | 9.287% |

| SMILES | Percent Effect |
| --- | --- |
| CC(OCCCNC(=O)c1cccnc1O)c1ccccc1 (configuration not stated) | 95.41% |
| CCc1nnc(CNC(=O)CCN2CCN(c3cccc(C)c3)CC2)s1 | 7.202% |
| CCOCC(=O)N1C[C@@H]2COC[C@H](c3nc(C)no3)[C@@H]2C1 | 1.076% |
| O=C(Cc1ccc(F)cc1)NCc1ccc(C(=O)O)o1 | -2.994% |
| Cc1noc(CNc2ccccc2CC(=O)N(C)C)n1 | -7.553% |
| Cc1ccc(C(=O)Nc2ccn(CCC(N)=O)n2)cc1 | 10.52% |
| Cc1nn(C)c(N(C)C)c1CNCc1ccc(N(C)C)nc1 | 0.9542% |
| CC(=O)NCC(=O)N1CCc2c(CN(C)C)nn(C(C)C)c2C1 | -2.95% |
| COCc1nc2nc(O)c3c(n2n1)NC(=O)CC3c1ccc(SC)cc1 (configuration not stated) | -7.854% |
| Cc1ccc(NS(=O)(=O)c2cccc(C#N)c2)c(CN(C)C)c1 | 5.777% |
| Cc1csc(C2CCCCN2C(=O)c2cc(C)n(C)n2)n1 (configuration not stated) | 98.18% |
| O=C1OCCC1N1CCN(c2ccc(O)cc2)CC1 (configuration not stated) | 4.942% |
| O=C(NCc1ccccc1)c1nc2c(o1)CN(C(=O)c1cccnc1)C2.O=C(O)C(F)(F)F | -11.3% |
| Cc1nc(CN2CCCC(CCc3ccccc3C(F)(F)F)C2)no1 (configuration not stated) | -1.662% |
| CNc1cc(C)nc(N2C[C@@H](C(=O)O)[C@H](C3CC3)C2)n1 | 7.259% |
| CN1C(=O)CCCC12CCCN(C(=O)c1cccc(C(F)(F)F)c1)C2 (configuration not stated) | 112.4% |
| Cc1cnc(N2CCC3(CCC(C(=O)NC(C)C)C3)CC2)nc1.O=C(O)C(F)(F)F (configuration not stated) | -24.15% |
| COCCN(Cc1ccoc1)C(=O)c1c(F)cccc1Cl | -1.026% |
| O=S(=O)(c1ccccc1F)N1CCCCC1c1cc[nH]n1 (configuration not stated) | 126.5% |
| CCn1cc(C(=O)N2CCCC(c3noc(C)n3)C2)cn1 (configuration not stated) | 122% |
| CNC(=O)N(Cc1c(F)cccc1F)C1CCCC1 | -10.49% |
| CC(C)SCc1cccc(NC(=O)NC(C)c2nc[nH]n2)c1 (configuration not stated) | -14.93% |
| O=S1(=O)C[C@@H]2[C@H](C1)N(Cc1cc(F)cc(Cl)c1)CCN2CCO | 3.698% |
| Cc1cc(CC(=O)N(CC2CN(C)CCO2)c2nccs2)no1 (configuration not stated) | -0.7073% |

| SMILES | Percent Effect |
| --- | --- |
| CC(=O)N1CCCN(C(=O)NC(C)c2ccc(C)o2)CC1 (configuration not stated) | -7.479% |
| COc1cccc(CNc2cc(C)nc(-c3ccncc3)n2)c1O | -14.65% |
| O=C(CCc1ccccn1)N1CCCC1 | 132.5% |
| CC(C)[C@H](N)CC(=O)Nc1nc(-c2cnc(N3CCOCC3)nc2)cs1.Cl | 116.3% |
| COc1ccccc1C1CCN(C(=O)CN2C(=O)OC(C)(C)C2=O)CC1 | 112.8% |
| Nc1cc2c(nn1)CCN(C(=O)c1ccc(Oc3cccnc3)cc1)C2 | 5.491% |
| COC(=O)c1ccc(N2CCN(C(=O)c3ccc(=O)n(C)c3)CC2)cc1 | -4.416% |
| Cn1c(C2CC2)nc2c1CCN(CCc1ccccn1)C2 | -2.558% |
| CC(CNC(=O)N1CCS(=O)(=O)CC1)Cc1cccs1 (configuration not stated) | 21.62% |
| Cc1nc(Nc2cnccn2)cc(C2CCCN2)n1.Cl (configuration not stated) | 92.06% |
| O=C(O)CSc1nnc(-c2ccco2)n1-c1ccccc1C(F)(F)F | -16% |
| Cc1occc1C(=O)N1Cc2nccn2CC(CN(C)C)C1.O=C(O)C(F)(F)F (configuration not stated) | 7.658% |
| CNC(=O)[C@H]1C[C@@H]2CN(C(=O)c3ccc(C)o3)C[C@@H]2N1S(C)(=O)=O | 94.93% |
| Cc1nc(C)c(C(=O)NCCNC(=O)c2ccc(F)cc2F)s1 | 5.73% |
| CN1CCO[C@@H]2CN(S(=O)(=O)c3ccccc3)CC[C@@H]2C1.O=C(O)C(F)(F)F | -5.775% |
| Cc1cnn(CC(C)NCC(=O)Nc2ccc(Cl)cn2)c1 (configuration not stated) | -4.944% |
| O=C(c1ncccc1O)N1CCc2c(nc(-c3ccncc3)[nH]c2=O)C1 | -0.3257% |
| Cc1cc(C)n(C2CN(c3nc(N)nc4c3CCCC4)C2)n1 | 12.27% |
| CNC(=O)c1cccnc1NCc1ccc(-n2cccn2)cc1 | -16.78% |
| OCC1(O)CCN(Cc2ccc(C3CCCCO3)o2)CC1 (configuration not stated) | 2.159% |
| CC(C)n1ccnc1C1CCN(C(=O)c2cc[nH]n2)CC1 | 7.968% |
| CCc1nc2n(n1)CCCC2NC(=O)Nc1ccc(SC)c(F)c1 (configuration not stated) | -17.88% |
| CCc1ncc2c(n1)CN(Cc1nc(C)c(C)o1)CC2 | -17.94% |
| Cc1cnn(CCC(=O)N2CCCC(c3nc(C)no3)C2)c1 (configuration not stated) | 6.871% |
